Experimental data: the supplement of paper PMC7156485

Tested on: TDF
Experiment: cell number relative to DMSO (% of DMSO); higher = more cells (less growth inhibition / toxicity)
Details: concentration: 10 µM; 24 h
Procedure, shortened: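 After 24 h at 37 °C with compounds at 10 µM, in triplicate, HCC1569 and TDF cells were fixed with 3.7% formaldehyde. Immunostaining used a rabbit anti-H1.0 antibody and an AlexaFluor 647 secondary, with DAPI, and six fields per well were imaged at ×10. H1.0 nuclear intensity or cell number is presented as percent of the plate control, from the median of replicates, with HCC1569 values smoothed for positional effects.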
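Further: TDF denotes transformed human dermal fibroblasts of mesenchymal origin.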

Structure (SMILES) | cell number
O=C(O)C(O)C(O)C(=O)O.O=C(c1ccc(F)cc1)C1CCN(CCn2c(=O)[nH]c3ccccc3c2=O)CC1 [Ketanserin tartrate] | 93.1
CCN1CCCC1CNC(=O)c1cc(S(=O)(=O)CC)c(N)cc1OC (configuration not stated) [Amisulpride] | 84.5
Cl.NC1(C(=O)O)CC1 [1-Aminocyclopropanecarboxylic acid hydrochloride] | 102
O=C(NC(CO)C(O)c1ccc([N+](=O)[O-])cc1)C(Cl)Cl (configuration not stated) [Chloramphenicol] | 92.2
COc1ccc(Cl)cc1C(=O)NCCc1ccc(S(=O)(=O)NC(=O)NC2CCCCC2)cc1 [Glyburide] | 102
CCCn1c(=O)[nH]c(=O)c2[nH]cnc21 [3-n-Propylxanthine] | 105
CS(=O)(=O)O.Cc1ccc(N(CC2=NCCN2)c2cccc(O)c2)cc1 [Phentolamine mesylate] | 105
CC(=O)NC(Cc1c[nH]c2ccccc12)C(=O)OCc1cc(C(F)(F)F)cc(C(F)(F)F)c1 (configuration not stated) | 103
CC1(C)CCC(C)(C)c2cc(C3(c4ccc(C(=O)O)cc4)OCCO3)ccc21 | 99
CC[C@H](NC(=O)c1c(O)c(-c2ccccc2)nc2ccccc12)c1ccccc1 | 98.3
C[N+](C)(C)CCC(=O)c1cccc2ccccc12.[I-] [2-(alpha-Naphthoyl)ethyltrimethylammonium iodide] | 81.5
COc1cc2c(cc1CC=C(C)C)C(=O)CC(c1ccc(O)cc1)O2 (configuration not stated) [Bavachinin A] | 104
